KB-3-1 tox: KB-3-1 parental cell cytotoxicity; KB-3-1 viability, CellTiter-Glo ATP luminescence, 72 h; actives 1.4% (n = 400,000); Potency, µM (doses to about 46.1 µM), actives largely listed as cytotoxic; AID 1347075; note: % is set by controls: 0 for no effect and ±100 for the full control effect; nearly all actives have a fitted effect of over 60% in size
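Luminescent ATP read-out (CellTiter-Glo) measures survival of drug-naive KB-3-1 cells after 72 h compound exposure at 37 °C. Titration series was screened from lowest to highest concentration, with DMSO vehicle plates as background controls.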
HT1080 IDH1KD tx: toxicity to HT-1080 IDH1 knockdown cells (counter line); HT-1080 IDH1 knockdown viability, ATP luminescence, 48 h; Potency, µM (highest dose often 46.1 µM), without a hit: at the top dose activity, negative = toxicity, most hits filed as cytotoxic; actives 2% (n = 360,000); AID 686971;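 note: 0% = DMSO wells and -100% = cell-free medium wells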
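Viability of IDH1-knockdown HT-1080 fibrosarcoma cells was assessed by CellTiter-Glo after 48 h at 37 °C with titrated compound; concentration-effect curves were classified by fit quality and response size.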
ATXN2 expr inh: inhibitors of ATXN2 expression. Potency, µM (highest dose often 57 µM), without a hit: at the top dose activity change, negative = inhibition, most hits filed as inhibitors. HEK-293 ATXN2-luciferase reporter, luminescence, 24 h. actives 0.72% (n = 360,000). AID 1745845; note: % is set by controls: 0 for no effect and ±100 for the full control effect; nearly all actives have a fitted effect of over 55% in size
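qHTS (up to 57 uM final) was run with 24 h compound exposure of reporter cells at 37 °C. Each well was multiplexed: SteadyGlo luminescence measured ATXN2-luciferase expression after a fluorogenic Gly-Phe-AFC viability readout (25 uM final).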
HT1080NT lethal: kills 2HG-producing HT-1080-NT fibrosarcoma cells | HT-1080-NT fibrosarcoma viability, CellTiter-Glo ATP luminescence, 48 h | Potency, µM (top dose mostly 46.1 µM), for inactives: at the highest dose activity, negative = less viability, actives largely listed as cytotoxic | actives 1.6% (n = 360,000) | AID 686970;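 note: NT is the 2HG producing partner of a matched IDH1 knockdown line; 0% = DMSO-treated cells and -100% = media-only wells without cells; nearly all actives have a fitted effect of over 55% in size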
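HT-1080-NT; 750 cells/well; 5% FBS RPMI; 48 h compound, 37 degrees C; CellTiter-Glo luminescence; curve fitting and curve-class assignment.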
KB-V1 MDR tox: KB-V1 MDR subline cytotoxicity | Potency, µM (top dose mostly 46.1 µM), actives largely listed as cytotoxic | AID 1347076 | KB-V1 MDR cells viability, CellTiter-Glo, 72 h | actives 3.4% (n = 400,000); note: % is set by controls: 0 for no effect and ±100 for the full control effect; nearly all actives have a fitted effect of over 60% in size
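Cells of the MDR subline KB-V1 are plated, dosed with compound at multiple concentrations, and incubated 72 h at 37 degrees C; CellTiter-Glo is then added and luminescence read after 10 min.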
S2 tox: cell viability loss in ATXN counter-screen | Potency, µM (highest dose often 56.7 µM), usual class: cytotoxic | S2 cells (HEK-293 line with an ATXN2-luciferase reporter) viability, CellTiter-Fluor protease fluorescence, 24 h | actives 0.49% (n = 400,000) | AID 651635; note: nearly all actives have a fitted effect of over 40% in size
Numbers without * were called inactive; i = inactive; ? = inconclusive; . = no result shown; ! = a repeat was not active. Shown are actives, neighbours in structure and some others; about 6.2% of the full set was active somewhere. Calls come from the whole dose curve; as a rule, active = well fitted curve in the direction sought with a large enough effect; inconclusive = small, poorly fitted or top-dose-only effect, or another doubt; inactive = no such curve, though single readings can be large; an effect the other way counts as inactive or inconclusive. Potency is the fitted concentration of half-maximal effect.

SMILES | KB-3-1 tox | HT1080 IDH1KD tx | ATXN2 expr inh | HT1080NT lethal | KB-V1 MDR tox | S2 tox
COc1ccc(-c2nn3c(=O)cc(CN4CCN(S(=O)(=O)c5ccc(C)cc5)CC4)nc3s2)cc1 | i | . | 3.5% | . | i | ?
CS(=N)(=O)CC[C@@H](N)C(=O)O (stereo not given in full) | . | . | . | . | . | i
CC(=O)OC(C)(C)/C=C/C(=O)C(C)(O)C1[C@H](O)C[C@@]2(C)C3CC=C4C(CC[C@@H](O)C4(C)C)[C@]3(CO)C(=O)C[C@]12C (stereo not given in full) | ? | 0.0326µM* | ? | 0.103µM* | 3.66µM* | ?
CN(Cc1ccccc1)C(=O)c1cccc(NC(=O)Cc2ccc([N+](=O)[O-])cc2)c1 | i | -24.3% | ? | -5.6% | i | ?
Cc1ccccc1CN1Cc2cnnn2-c2ccccc2C1C#N (stereo not given) | ? | 6.51µM* | ? | 8.2µM* | ? | .
COc1ccc(S(=O)(=O)N2c3ccc(F)cc3CCC2C)cc1 (stereo not given) | 1.64µM* | 3.66µM* | . | 1.84µM* | 1.64µM* | ?
COc1ccccc1N1CCN(Cc2c(F)cccc2F)CC1 | i | -26.5% | -3.1% | 18.9% | 14.6µM* | i
Cc1cc(N(CCCl)CCCl)ccc1C=NNC(=O)c1cccnc1 | i | -9.2% | 1.78µM* | 2.4% | i | i
CN1CCN(c2ccc([N+](=O)[O-])c(NCc3ccco3)c2)CC1 | i | 6.3% | -6.1% | 1.6% | 11.6µM* | i
CCCCCSc1cc(OC)c(CCNC)cc1OC | i | 20.6µM* | -12.1% | ? | i | i
CC(=O)OC(C)(C)/C=C/C(=O)[C@](C)(O)[C@H]1[C@H](O)C[C@@]2(C)[C@@H]3CC=C4[C@H](C[C@H](O)C(=O)C4(C)C)[C@]3(C)C(=O)C[C@]12C | 0.146µM* | 0.0326µM* | 14.1µM* | 0.082µM* | 8.2µM* | .
CN1CCN(c2csc3ccc(F)cc3c2=O)CC1 | i | . | 2.5% | . | i | i
CCN(CC)C(=O)Cn1cc(S(=O)(=O)CC(=O)NCc2ccc(C)cc2)c2ccccc21 | i | 12.1% | -1.4% | 15.6% | i | ?
CCOC(=O)[C@]12Cc3ccccc3[C@H]1N(CCC(=O)OC)C(=O)c1ccccc12 | 5.17µM* | ? | -13.7% | ? | 5.17µM* | ?
O=C(O)CCCO | . | . | . | . | . | i
Nc1ncnc2c1ncn2[C@@H]1O[C@H](COP(=O)(O)OP(=O)(O)OP(=O)(O)O)[C@@H](O)[C@H]1O | i | ? | 19.0% | ? | i | i
C[C@]12CC[C@H]3[C@@H](CCC4=CC(=O)CC[C@@H]43)[C@@H]1CC[C@@H]2OC(=O)CCc1ccco1 | . | . | -9.3% | . | . | i
CC1=CC2OC3CC4OC(=O)C=CC=CC(C(C)O)OCC(O)C(C)CC(=O)OCC2(CC1O)C4(C)C31CO1 (stereo not given) | 0.0092µM* | . | -68.7% | 0.0461µM* | ? | ?
CC(=O)O[C@@]12CO[C@@H]1C[C@H](O)[C@@]1(C)C(=O)[C@H](O)C3=C(C)[C@@H](O)C[C@@](O)([C@@H](OC(=O)c4ccccc4)C12)C3(C)C (stereo not given in full) | 11.6µM* | ? | -4.9% | ? | i | i
CCc1ccccc1NC(=O)C(CC)Oc1ccccc1-c1nnc(-c2ccccc2)o1 (stereo not given) | 14.6µM* | . | ? | . | ? | ?
CC[n+]1c(/C=C/C=C/c2ccc(N(C)C)cc2)sc2ccccc21 | 1.46µM* | 7.31µM* | ? | 5.8µM* | ? | .
C[C@@H]1CC[C@H]2[C@@H](C)C(=O)O[C@@H]3O[C@@]4(C)CC[C@@H]1[C@]32OO4 | i | -13.3% | -7.2% | -1.6% | ? | i
Cc1cccc(OCC(=O)Nc2cc(-c3ccccc3F)nn2-c2ccccc2)c1 | i | . | -23.3% | . | i | ?
CCOc1ccc(CN(CCc2ccc3c(c2)OCO3)Cc2cc(OC)ccc2O)cc1 | i | . | -4.3% | . | i | i
COc1cccc(Nc2nc(C(N)Cc3ccc(F)cc3)cs2)n1 (stereo not given) | ? | 14.6µM* | 25.1µM* | 23.1µM* | ? | ?
